Reference: article PMC11006913

Tests used:
Assay in all cases: PBM; 200 nM protein, PBS
Details in all cases: dsDNA, one strand shown
HESX1 [1] = target: HESX1 (Homo sapiens, UniProt Q9UBX0 95-180, R165K)
HOXB4 [2] = target: HOXB4 (Homo sapiens, UniProt P17483 148-234)
HESX1 [3] = target: HESX1 (Homo sapiens, UniProt Q9UBX0 95-180)
HOXB4 [4] = target: HOXB4 (Homo sapiens, UniProt P17483 148-234, V174I)
HESX1 [5] = target: HESX1 (Homo sapiens, UniProt Q9UBX0 95-180, R109Q)
HESX1 [6] = target: HESX1 (Homo sapiens, UniProt Q9UBX0 95-180, P111T)
HESX1 (Homo sapiens, UniProt Q9UBX0 95-180, P111T), sequence (Q9UBX0 95-180 P111T): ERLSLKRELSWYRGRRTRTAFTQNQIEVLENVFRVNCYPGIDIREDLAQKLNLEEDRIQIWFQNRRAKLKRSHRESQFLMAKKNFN

HESX1 [7] = target: HESX1 (Homo sapiens, UniProt Q9UBX0 95-180, F115L)
HESX1 (Homo sapiens, UniProt Q9UBX0 95-180, F115L), sequence (Q9UBX0 95-180 F115L): as the sequence (Q9UBX0 95-180 P111T) above, with T17P, F21L counted along it

SHOX [8] = target: SHOX (Homo sapiens, UniProt O15266 103-189)
SHOX (Homo sapiens, UniProt O15266 103-189), sequence (O15266 103-189): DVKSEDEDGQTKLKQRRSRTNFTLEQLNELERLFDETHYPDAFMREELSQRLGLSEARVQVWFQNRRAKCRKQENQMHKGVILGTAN

HOXA4 = HOXA4 (Homo sapiens, UniProt Q00056 201-287, R217L)
HOXA4, sequence (Q00056 201-287 R217L): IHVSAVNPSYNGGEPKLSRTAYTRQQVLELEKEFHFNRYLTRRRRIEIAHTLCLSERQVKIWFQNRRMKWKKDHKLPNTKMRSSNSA

MSX2 [9] = target: MSX2 (Homo sapiens, UniProt P35548 130-214, R199I)
MSX2 (Homo sapiens, UniProt P35548 130-214, R199I), sequence (P35548 130-214 R199I): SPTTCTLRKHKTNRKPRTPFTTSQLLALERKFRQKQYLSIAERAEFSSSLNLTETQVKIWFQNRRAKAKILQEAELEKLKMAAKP

ALX3 [10] = target: ALX3 (Homo sapiens, UniProt O95076 139-225, N203Q)
ALX3 (Homo sapiens, UniProt O95076 139-225, N203Q), sequence (O95076 139-225 N203Q): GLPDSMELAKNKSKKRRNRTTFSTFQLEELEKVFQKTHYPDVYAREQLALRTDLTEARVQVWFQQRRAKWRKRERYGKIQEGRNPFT

SHOX [11] = target: SHOX (Homo sapiens, UniProt O15266 103-189, R173C)
SHOX (Homo sapiens, UniProt O15266 103-189, R173C), sequence (O15266 103-189 R173C): as the sequence (O15266 103-189) above, with R71C counted along it

ALX3 [12] = target: ALX3 (Homo sapiens, UniProt O95076 139-225)
ALX3 (Homo sapiens, UniProt O95076 139-225), sequence (O95076 139-225): as the sequence (O95076 139-225 N203Q) above, with Q65N counted along it

PROP1 [13] = target: PROP1 (Homo sapiens, UniProt O75360 56-141)
PROP1 (Homo sapiens, UniProt O75360 56-141), sequence (O75360 56-141): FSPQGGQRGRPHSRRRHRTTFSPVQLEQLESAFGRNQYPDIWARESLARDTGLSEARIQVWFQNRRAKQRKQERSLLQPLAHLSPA

PROP1 [14] = target: PROP1 (Homo sapiens, UniProt O75360 56-141, R99H)
PROP1 (Homo sapiens, UniProt O75360 56-141, R99H), sequence (O75360 56-141 R99H): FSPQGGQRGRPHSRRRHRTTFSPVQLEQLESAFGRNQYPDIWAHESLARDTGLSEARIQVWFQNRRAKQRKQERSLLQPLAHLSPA

ALX3 [15] = target: ALX3 (Homo sapiens, UniProt O95076 139-225, L168Q)
ALX3 (Homo sapiens, UniProt O95076 139-225, L168Q), sequence (O95076 139-225 L168Q): as the sequence (O95076 139-225 N203Q) above, with L30Q, Q65N counted along it

ALX3 [16] = target: ALX3 (Homo sapiens, UniProt O95076 139-225, L168V)
ALX3 (Homo sapiens, UniProt O95076 139-225, L168V), sequence (O95076 139-225 L168V): as the sequence (O95076 139-225 N203Q) above, with L30V, Q65N counted along it

PROP1 [17] = target: PROP1 (Homo sapiens, UniProt O75360 56-141, F88S)
PROP1 (Homo sapiens, UniProt O75360 56-141, F88S), sequence (O75360 56-141 F88S): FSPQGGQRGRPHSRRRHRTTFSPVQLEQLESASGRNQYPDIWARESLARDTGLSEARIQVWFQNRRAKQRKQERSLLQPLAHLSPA

MSX2 [18] = target: MSX2 (Homo sapiens, UniProt P35548 130-214, F161Y)
MSX2 (Homo sapiens, UniProt P35548 130-214, F161Y), sequence (P35548 130-214 F161Y): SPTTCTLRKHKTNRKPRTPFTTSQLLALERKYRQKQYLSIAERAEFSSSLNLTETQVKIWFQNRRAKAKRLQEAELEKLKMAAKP

ALX3 [19] = target: ALX3 (Homo sapiens, UniProt O95076 139-225, N203S)
ALX3 (Homo sapiens, UniProt O95076 139-225, N203S), sequence (O95076 139-225 N203S): as the sequence (O95076 139-225 N203Q) above, with Q65S counted along it

HESX1 (Homo sapiens, UniProt Q9UBX0 95-180, R165K), sequence (Q9UBX0 95-180 R165K): as the sequence (Q9UBX0 95-180 P111T) above, with T17P, R71K counted along it
HESX1 (Homo sapiens, UniProt Q9UBX0 95-180), sequence (Q9UBX0 95-180): as the sequence (Q9UBX0 95-180 P111T) above, with T17P counted along it
HOXB4 (Homo sapiens, UniProt P17483 148-234), sequence (P17483 148-234): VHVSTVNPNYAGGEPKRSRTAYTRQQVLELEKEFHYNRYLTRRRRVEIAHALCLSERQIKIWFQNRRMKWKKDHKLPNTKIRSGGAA
HOXB4 (Homo sapiens, UniProt P17483 148-234, V174I), sequence (P17483 148-234 V174I): as the sequence (P17483 148-234) above, with V27I counted along it
HESX1 (Homo sapiens, UniProt Q9UBX0 95-180, R109Q), sequence (Q9UBX0 95-180 R109Q): as the sequence (Q9UBX0 95-180 P111T) above, with R15Q, T17P counted along it

| Sequence | binding signal (HESX1 [1]) | binding signal (HOXB4 [2]) | binding signal (HESX1 [3]) | binding signal (HOXB4 [4]) | binding signal (HESX1 [5]) | binding signal (HESX1 [6]) | binding signal (HESX1 [7]) | binding signal (SHOX [8]) | binding signal (HOXA4) | binding signal (MSX2 [9]) | binding signal (ALX3 [10]) | binding signal (SHOX [11]) | binding signal (ALX3 [12]) | binding signal (PROP1 [13]) | binding signal (PROP1 [14]) | binding signal (ALX3 [15]) | binding signal (ALX3 [16]) | binding signal (PROP1 [17]) | binding signal (MSX2 [18]) | binding signal (ALX3 [19]) |
| --- | --- | --- | --- | --- | --- | --- | --- | --- | --- | --- | --- | --- | --- | --- | --- | --- | --- | --- | --- | --- |
| GGCAGGCC | 6.38 upbm affinity estimate (log intensity, higher = more binding, comparable within an allelic series) | 7.41 upbm affinity estimate (log intensity, higher = more binding, comparable within an allelic series) | 6.43 upbm affinity estimate (log intensity, higher = more binding, comparable within an allelic series) | 7.33 upbm affinity estimate (log intensity, higher = more binding, comparable within an allelic series) | 6.29 upbm affinity estimate (log intensity, higher = more binding, comparable within an allelic series) | 6.43 upbm affinity estimate (log intensity, higher = more binding, comparable within an allelic series) | 6.33 upbm affinity estimate (log intensity, higher = more binding, comparable within an allelic series) |  |  |  |  |  |  |  |  |  |  |  |  |  |
| CAATTAGC | 13.2 upbm affinity estimate (log intensity, higher = more binding, comparable within an allelic series) | 13.3 upbm affinity estimate (log intensity, higher = more binding, comparable within an allelic series) | 13.3 upbm affinity estimate (log intensity, higher = more binding, comparable within an allelic series) | 14 upbm affinity estimate (log intensity, higher = more binding, comparable within an allelic series) | 9.79 upbm affinity estimate (log intensity, higher = more binding, comparable within an allelic series) | 11.7 upbm affinity estimate (log intensity, higher = more binding, comparable within an allelic series) | 7.74 upbm affinity estimate (log intensity, higher = more binding, comparable within an allelic series) | 12.7 upbm affinity estimate (log intensity, higher = more binding, comparable within an allelic series) | 11.9 upbm affinity estimate (log intensity, higher = more binding, comparable within an allelic series) | 13.1 upbm affinity estimate (log intensity, higher = more binding, comparable within an allelic series) | 8.26 upbm affinity estimate (log intensity, higher = more binding, comparable within an allelic series) | 9.99 upbm affinity estimate (log intensity, higher = more binding, comparable within an allelic series) | 12.6 upbm affinity estimate (log intensity, higher = more binding, comparable within an allelic series) | 11.8 upbm affinity estimate (log intensity, higher = more binding, comparable within an allelic series) | 11.9 upbm affinity estimate (log intensity, higher = more binding, comparable within an allelic series) | 10.7 upbm affinity estimate (log intensity, higher = more binding, comparable within an allelic series) | 10.1 upbm affinity estimate (log intensity, higher = more binding, comparable within an allelic series) | 7.57 upbm affinity estimate (log intensity, higher = more binding, comparable within an allelic series) | 13.8 upbm affinity estimate (log intensity, higher = more binding, comparable within an allelic series) | 8.45 upbm affinity estimate (log intensity, higher = more binding, comparable within an allelic series) |
| CAATTAAG | 13 upbm affinity estimate (log intensity, higher = more binding, comparable within an allelic series) | 13 upbm affinity estimate (log intensity, higher = more binding, comparable within an allelic series) | 12.9 upbm affinity estimate (log intensity, higher = more binding, comparable within an allelic series) | 13.7 upbm affinity estimate (log intensity, higher = more binding, comparable within an allelic series) | 9.81 upbm affinity estimate (log intensity, higher = more binding, comparable within an allelic series) | 11.7 upbm affinity estimate (log intensity, higher = more binding, comparable within an allelic series) | 7.88 upbm affinity estimate (log intensity, higher = more binding, comparable within an allelic series) | 12.3 upbm affinity estimate (log intensity, higher = more binding, comparable within an allelic series) | 12.1 upbm affinity estimate (log intensity, higher = more binding, comparable within an allelic series) | 12.8 upbm affinity estimate (log intensity, higher = more binding, comparable within an allelic series) | 8.48 upbm affinity estimate (log intensity, higher = more binding, comparable within an allelic series) | 10.1 upbm affinity estimate (log intensity, higher = more binding, comparable within an allelic series) | 12.5 upbm affinity estimate (log intensity, higher = more binding, comparable within an allelic series) | 11.6 upbm affinity estimate (log intensity, higher = more binding, comparable within an allelic series) | 11.8 upbm affinity estimate (log intensity, higher = more binding, comparable within an allelic series) | 10.7 upbm affinity estimate (log intensity, higher = more binding, comparable within an allelic series) | 10.2 upbm affinity estimate (log intensity, higher = more binding, comparable within an allelic series) | 7.75 upbm affinity estimate (log intensity, higher = more binding, comparable within an allelic series) | 13.4 upbm affinity estimate (log intensity, higher = more binding, comparable within an allelic series) | 8.56 upbm affinity estimate (log intensity, higher = more binding, comparable within an allelic series) |
| CCAGGTCC | 6.37 upbm affinity estimate (log intensity, higher = more binding, comparable within an allelic series) | 7.71 upbm affinity estimate (log intensity, higher = more binding, comparable within an allelic series) | 6.39 upbm affinity estimate (log intensity, higher = more binding, comparable within an allelic series) | 7.79 upbm affinity estimate (log intensity, higher = more binding, comparable within an allelic series) | 6.29 upbm affinity estimate (log intensity, higher = more binding, comparable within an allelic series) | 6.38 upbm affinity estimate (log intensity, higher = more binding, comparable within an allelic series) | 6.42 upbm affinity estimate (log intensity, higher = more binding, comparable within an allelic series) |  |  |  |  |  |  | 6.63 upbm affinity estimate (log intensity, higher = more binding, comparable within an allelic series) | 6.65 upbm affinity estimate (log intensity, higher = more binding, comparable within an allelic series) |  |  | 6.38 upbm affinity estimate (log intensity, higher = more binding, comparable within an allelic series) |  |  |
| ACTAATTA | 13.9 upbm affinity estimate (log intensity, higher = more binding, comparable within an allelic series) | 13.5 upbm affinity estimate (log intensity, higher = more binding, comparable within an allelic series) | 13.5 upbm affinity estimate (log intensity, higher = more binding, comparable within an allelic series) | 14.2 upbm affinity estimate (log intensity, higher = more binding, comparable within an allelic series) | 10.5 upbm affinity estimate (log intensity, higher = more binding, comparable within an allelic series) | 12.4 upbm affinity estimate (log intensity, higher = more binding, comparable within an allelic series) | 8.35 upbm affinity estimate (log intensity, higher = more binding, comparable within an allelic series) | 13.2 upbm affinity estimate (log intensity, higher = more binding, comparable within an allelic series) | 12.9 upbm affinity estimate (log intensity, higher = more binding, comparable within an allelic series) | 13.5 upbm affinity estimate (log intensity, higher = more binding, comparable within an allelic series) | 8.59 upbm affinity estimate (log intensity, higher = more binding, comparable within an allelic series) | 10.6 upbm affinity estimate (log intensity, higher = more binding, comparable within an allelic series) | 12.9 upbm affinity estimate (log intensity, higher = more binding, comparable within an allelic series) | 12.2 upbm affinity estimate (log intensity, higher = more binding, comparable within an allelic series) | 12.4 upbm affinity estimate (log intensity, higher = more binding, comparable within an allelic series) | 11.5 upbm affinity estimate (log intensity, higher = more binding, comparable within an allelic series) | 11.2 upbm affinity estimate (log intensity, higher = more binding, comparable within an allelic series) | 8.34 upbm affinity estimate (log intensity, higher = more binding, comparable within an allelic series) | 13.8 upbm affinity estimate (log intensity, higher = more binding, comparable within an allelic series) | 8.73 upbm affinity estimate (log intensity, higher = more binding, comparable within an allelic series) |
